Where “and” joins values, the source holds several entries; their conditions need not be identical. Equal entries are not always repeated. Measured potencies and affinities stand elsewhere. Values without a mark were called inactive. How the calls were made is not given here.
Settings: Ebola virus entry assay, green fluorescence channel
Further: 0% is about no effect.

Compound	efficacy
CCn1cc(C(=O)O)c(=O)c2ccc(C)nc21	67.7%
CC(C)C[C@H](NC(=O)[C@H](CCc1ccccc1)NC(=O)CN1CCOCC1)C(=O)N[C@@H](Cc1ccccc1)C(=O)N[C@@H](CC(C)C)C(=O)[C@@]1(C)CO1	-41%
CCN(CC)C(=S)SSC(=S)N(CC)CC	-47.8%
Cc1cccc(C)c1NC(=O)CN1CCN(CCCC(c2ccc(F)cc2)c2ccc(F)cc2)CC1	109%
Cc1ncc(CNC(=O)N(CCCl)N=O)c(N)n1	16.2%
COc1cccc2c1C(=O)c1c(O)c3c(c(O)c1C2=O)C[C@@](O)(C(=O)CO)C[C@@H]3O[C@H]1C[C@H](N)[C@H](O)[C@H](C)O1	89.6%
c1ccc(C2CC2)c(OCC2=NCCN2)c1	46.8%
CC(C)=CCOc1c2occc2cc2ccc(=O)oc12	19.5%
O=C(CCCN1CCC(O)(c2ccc(Cl)cc2)CC1)c1ccc(F)cc1	61.7%
NC(=O)N/N=C/c1ccc([N+](=O)[O-])o1	31.4%
CC/C=C(\C(=O)N[C@@H]1C(=O)N2C(C(=O)OCOC(=O)C(C)(C)C)=C(COC(N)=O)CS[C@H]12)c1csc(N)n1	11.1% and -32.9%
CC(C)=CC1C(C(=O)OCc2cccc(Oc3ccccc3)c2)C1(C)C (configuration not stated)	-13.4%
CC(=O)SC[C@@H](C)C(=O)N1CCC[C@H]1C(=O)N[C@@H](Cc1ccccc1)C(=O)O	13.4%
N=c1nc(N2CCCCC2)cc(N)n1O	-16.3%
CC[N+](CC)(CC)CC	-18.6%
C[C@H]1O[C@@H](O[C@H]2[C@@H](O)C[C@H](O[C@H]3[C@@H](O)C[C@H](O[C@H]4CC[C@@]5(C)[C@H](CC[C@@H]6[C@@H]5CC[C@]5(C)[C@@H](C7=CC(=O)OC7)CC[C@]65O)C4)O[C@@H]3C)O[C@@H]2C)C[C@H](O)[C@@H]1O	-46.6%
COc1cc(Nc2c(C#N)cnc3cc(OCCCN4CCN(C)CC4)c(OC)cc23)c(Cl)cc1Cl	56%
CC1(C)NC(=O)N(c2ccc([N+](=O)[O-])c(C(F)(F)F)c2)C1=O	16.8%
CC(=O)[C@H]1CC[C@H]2[C@@H]3CC[C@H]4C[C@H](O)CC[C@]4(C)[C@H]3C(=O)C[C@]12C	-24.6%

Compound	efficacy
CCCCC(CC)CN=C(N)NC(N)=NCCCCCCN=C(N)NC(N)=NCC(CC)CCCC (configuration not stated)	-201%
CC(C)c1nc(CN(C)C(=O)N[C@H](C(=O)N[C@@H](Cc2ccccc2)C[C@H](O)[C@H](Cc2ccccc2)NC(=O)OCc2cncs2)C(C)C)cs1	31.8%
CCOC(=O)[C@H](CCc1ccccc1)N[C@@H](C)C(=O)N1Cc2ccccc2C[C@H]1C(=O)O	30.9%
O=C(NC(O)C(Cl)(Cl)Cl)NC(O)C(Cl)(Cl)Cl (configuration not stated)	18%
N[C@@H](Cc1ccc(Oc2cc(I)c(O)c(I)c2)c(I)c1)C(=O)O	-32%
Cc1cccc(C)c1NC1=NCCCS1	-17.5%
Cn1cnc2c(F)c(Nc3ccc(Br)cc3Cl)c(C(=O)NOCCO)cc21	24.6%
CCCCOCCOCCOCc1cc2c(cc1CCC)OCO2	-21%
CC1NCCOC1c1ccccc1 (configuration not stated)	-41.7%
CC(C)OC(=O)C(C)(C)Oc1ccc(C(=O)c2ccc(Cl)cc2)cc1	75.8%
CCC1(C2=NCCN2)Cc2ccccc2O1 (configuration not stated)	28%
OC1(c2ccc(Cl)c(C(F)(F)F)c2)CCN(CCCC(c2ccc(F)cc2)c2ccc(F)cc2)CC1	-169%
CCCCc1oc2ccccc2c1C(=O)c1cc(I)c(OCCN(CC)CC)c(I)c1	105%
Clc1ccc(CCC(Cn2ccnc2)Sc2c(Cl)cccc2Cl)cc1 (configuration not stated)	-22%
C=CCN1CC[C@]23c4c5ccc(O)c4O[C@H]2C(=O)CC[C@@]3(O)[C@H]1C5	15.7%
NP(N)(=O)NC(=O)c1ccc(F)cc1	-25%
CN1C(=S)CN=C(c2ccccc2)c2cc(Cl)ccc21	37%
CN1CC[C@H](c2c(O)cc(O)c3c(=O)cc(-c4ccccc4Cl)oc23)[C@H](O)C1	58.1%
